About 8,800 targets were measured; listed, in parts, are those with a hit and a random draw of the rest. About 0.5% of all pairs of compound and target were hits. A number with no mark means an inactive call.
Legend:
Assay in all cases: log2 fold change, soluble protein after heating vs DMSO (PISA); higher = thermal stabilisation; K562 lysate, 10 uM; active = over 0.2 and 3.5 SD of the protein, either way, in both replicates (recomputed)
nilotinib = compound: Cc1cn(-c2cc(NC(=O)c3ccc(C)c(Nc4nccc(-c5cccnc5)n4)c3)cc(C(F)(F)F)c2)cn1 [nilotinib]
Procedure, shortened: (§1)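 Soluble protein was defined as the supernatant remaining after 21,000xg for 90 min, following pooling of heated aliquots and adjustment to 0.5% NP-40 at 4°C. Before that, crude K562 extract at 1 mg/mL protein in PBS pH 7.4 with 1 mM MgCl2 was treated with 10 μM compound for 30 min and heated for 3 min across 48°C-58°C. Quantification used TMTpro 16plex LC-MS/MS with channel sums equalised, and values are log-two fold changes in thermal stability relative to solvent controls from duplicates.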

[1] = compound: Cc1nc(Nc2n[nH]c3c2CN(C(=O)N[C@H](CN(C)C)c2ccccc2)C3(C)C)c2sccc2n1
Procedure, shortened: as §1

dasatinib = compound: Cc1nc(Nc2ncc(C(=O)Nc3c(C)cccc3Cl)s2)cc(N2CCN(CCO)CC2)n1 [dasatinib]
Procedure, shortened: as §1

[2] = compound: Cc1ncc(-c2ccnc(Nc3ccc(S(C)(=O)=O)cc3)n2)n1C(C)C
Procedure, shortened: as §1

[3] = compound: Cn1cc(-c2ccc3c(c2)CCN3C(=O)Cc2cccc(C(F)(F)F)c2)c2c(N)ncnc21
Procedure, shortened: as §1

quisinostat = compound: Cn1cc(CNCC2CCN(c3ncc(C(=O)NO)cn3)CC2)c2ccccc21 [quisinostat]
Procedure, shortened: as §1

tipifarnib = compound: Cn1cncc1[C@@](N)(c1ccc(Cl)cc1)c1ccc2c(c1)c(-c1cccc(Cl)c1)cc(=O)n2C [tipifarnib]
Procedure, shortened: as §1

[4] = compound: NC(=O)Nc1cc(-c2cccc(F)c2)sc1C(=O)N[C@H]1CCCNC1
Procedure, shortened: as §1

[5] = compound: NC(=O)c1cnc(N[C@@H]2CCCC[C@@H]2N)nc1Nc1cccc(-n2nccn2)c1
Procedure, shortened: as §1

[6] = compound: NC1(c2ccc(-c3nc4ccn5c(=O)[nH]nc5c4cc3-c3ccccc3)cc2)CCC1
Procedure, shortened: as §1

[7] = compound: NCC(=O)Nc1ccc(-n2nc(C(F)(F)F)cc2-c2ccc3c(ccc4ccccc43)c2)cc1
Procedure, shortened: as §1

vorinostat = compound: O=C(CCCCCCC(=O)Nc1ccccc1)NO [vorinostat]
Procedure, shortened: as §1

silmitasertib = compound: O=C(O)c1ccc2c(c1)nc(Nc1cccc(Cl)c1)c1ccncc12 [silmitasertib]
Procedure, shortened: as §1

[8] = compound: O=C1NC(=O)C(c2cnc3ccccn23)=C1c1cn2c3c(cc(F)cc13)CN(C(=O)N1CCCCC1)CC2
Procedure, shortened: as §1

entospletinib = compound: c1cn2cc(-c3ccc4cn[nH]c4c3)nc(Nc3ccc(N4CCOCC4)cc3)c2n1 [entospletinib]
Procedure, shortened: as §1

Sequence of UniProt P67936 (P67936 whole entry, looked up): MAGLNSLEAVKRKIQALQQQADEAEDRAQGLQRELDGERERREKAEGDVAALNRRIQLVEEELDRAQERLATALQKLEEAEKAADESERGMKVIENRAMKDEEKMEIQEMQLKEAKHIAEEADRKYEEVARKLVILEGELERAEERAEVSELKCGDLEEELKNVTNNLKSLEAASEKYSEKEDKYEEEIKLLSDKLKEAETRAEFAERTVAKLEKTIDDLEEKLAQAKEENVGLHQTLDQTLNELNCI
Sequence of UniProt P68371 (P68371 whole entry, looked up): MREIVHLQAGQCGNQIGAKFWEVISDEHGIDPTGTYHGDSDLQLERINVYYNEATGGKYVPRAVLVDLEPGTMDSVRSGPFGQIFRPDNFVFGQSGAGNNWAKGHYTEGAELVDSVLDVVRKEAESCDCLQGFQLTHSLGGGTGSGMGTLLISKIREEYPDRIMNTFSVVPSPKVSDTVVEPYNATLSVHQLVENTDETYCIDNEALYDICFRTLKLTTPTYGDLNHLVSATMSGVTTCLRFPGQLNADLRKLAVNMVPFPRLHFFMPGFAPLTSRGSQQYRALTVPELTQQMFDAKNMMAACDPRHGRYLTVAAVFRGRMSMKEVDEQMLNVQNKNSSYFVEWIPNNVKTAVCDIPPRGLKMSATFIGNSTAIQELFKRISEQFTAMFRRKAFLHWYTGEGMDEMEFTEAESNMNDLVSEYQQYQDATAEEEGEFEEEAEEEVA
Sequence of UniProt Q14139 (Q14139 whole entry, looked up): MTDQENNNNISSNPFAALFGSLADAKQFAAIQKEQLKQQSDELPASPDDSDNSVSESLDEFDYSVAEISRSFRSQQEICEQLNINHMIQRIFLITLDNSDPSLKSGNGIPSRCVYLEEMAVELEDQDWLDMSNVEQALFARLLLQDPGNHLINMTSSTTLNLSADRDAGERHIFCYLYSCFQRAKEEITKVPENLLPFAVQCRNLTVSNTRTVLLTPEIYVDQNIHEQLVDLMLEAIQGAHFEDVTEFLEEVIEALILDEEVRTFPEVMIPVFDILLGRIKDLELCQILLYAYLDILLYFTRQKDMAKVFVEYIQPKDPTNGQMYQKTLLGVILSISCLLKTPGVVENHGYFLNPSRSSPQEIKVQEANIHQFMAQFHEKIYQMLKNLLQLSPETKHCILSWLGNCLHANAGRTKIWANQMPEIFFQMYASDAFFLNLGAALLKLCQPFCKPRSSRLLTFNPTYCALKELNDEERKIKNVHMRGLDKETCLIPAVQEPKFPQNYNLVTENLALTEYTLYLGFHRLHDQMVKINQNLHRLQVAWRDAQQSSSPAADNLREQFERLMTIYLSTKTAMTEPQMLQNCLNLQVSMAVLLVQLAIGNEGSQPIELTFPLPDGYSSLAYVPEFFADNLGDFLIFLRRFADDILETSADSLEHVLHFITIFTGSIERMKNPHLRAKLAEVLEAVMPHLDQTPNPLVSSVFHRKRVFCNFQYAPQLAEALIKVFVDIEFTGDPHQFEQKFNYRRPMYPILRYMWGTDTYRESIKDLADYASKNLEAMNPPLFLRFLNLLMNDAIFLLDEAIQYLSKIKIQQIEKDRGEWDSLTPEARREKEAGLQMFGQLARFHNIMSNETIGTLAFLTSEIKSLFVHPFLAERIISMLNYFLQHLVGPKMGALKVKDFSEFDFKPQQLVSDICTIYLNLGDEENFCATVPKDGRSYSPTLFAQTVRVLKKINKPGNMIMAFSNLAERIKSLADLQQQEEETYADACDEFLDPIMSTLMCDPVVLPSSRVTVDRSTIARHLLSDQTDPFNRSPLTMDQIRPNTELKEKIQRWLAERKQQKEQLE
Sequence of UniProt Q8N0Z6 (Q8N0Z6 whole entry, looked up): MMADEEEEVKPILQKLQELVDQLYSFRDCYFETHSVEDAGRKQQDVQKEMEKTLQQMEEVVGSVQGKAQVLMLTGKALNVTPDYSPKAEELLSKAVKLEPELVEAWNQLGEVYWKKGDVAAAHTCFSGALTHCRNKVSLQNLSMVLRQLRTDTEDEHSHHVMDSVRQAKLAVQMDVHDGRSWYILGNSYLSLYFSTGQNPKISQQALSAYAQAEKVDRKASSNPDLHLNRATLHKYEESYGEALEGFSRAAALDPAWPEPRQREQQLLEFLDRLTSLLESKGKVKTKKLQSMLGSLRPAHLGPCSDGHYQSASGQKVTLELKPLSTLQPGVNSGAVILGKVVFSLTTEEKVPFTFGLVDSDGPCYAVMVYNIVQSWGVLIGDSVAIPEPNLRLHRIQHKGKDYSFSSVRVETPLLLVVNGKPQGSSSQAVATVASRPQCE
Sequence of UniProt Q9BZL1 (Q9BZL1 whole entry, looked up): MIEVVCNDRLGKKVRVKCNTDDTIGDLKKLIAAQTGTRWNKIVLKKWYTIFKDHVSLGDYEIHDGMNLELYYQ
Sequence of UniProt Q5TEJ8 (Q5TEJ8 whole entry, looked up): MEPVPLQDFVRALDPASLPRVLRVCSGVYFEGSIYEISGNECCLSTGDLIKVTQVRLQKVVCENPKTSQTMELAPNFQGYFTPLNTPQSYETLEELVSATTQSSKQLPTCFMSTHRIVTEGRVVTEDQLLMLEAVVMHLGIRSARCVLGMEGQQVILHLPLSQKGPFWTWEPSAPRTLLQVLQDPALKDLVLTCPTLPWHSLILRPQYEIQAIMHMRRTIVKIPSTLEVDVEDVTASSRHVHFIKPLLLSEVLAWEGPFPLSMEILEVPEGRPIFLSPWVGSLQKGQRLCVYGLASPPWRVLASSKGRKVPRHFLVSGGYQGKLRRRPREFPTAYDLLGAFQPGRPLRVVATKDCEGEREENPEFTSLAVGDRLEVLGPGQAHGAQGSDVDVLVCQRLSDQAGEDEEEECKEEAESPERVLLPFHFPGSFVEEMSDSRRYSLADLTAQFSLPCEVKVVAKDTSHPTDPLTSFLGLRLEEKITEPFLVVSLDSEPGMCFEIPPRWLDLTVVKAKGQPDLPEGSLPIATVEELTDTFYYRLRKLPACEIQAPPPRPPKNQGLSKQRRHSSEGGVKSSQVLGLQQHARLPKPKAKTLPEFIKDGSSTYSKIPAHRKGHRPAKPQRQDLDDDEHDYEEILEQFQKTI
Sequence of UniProt A6NHL2 (A6NHL2 whole entry, looked up): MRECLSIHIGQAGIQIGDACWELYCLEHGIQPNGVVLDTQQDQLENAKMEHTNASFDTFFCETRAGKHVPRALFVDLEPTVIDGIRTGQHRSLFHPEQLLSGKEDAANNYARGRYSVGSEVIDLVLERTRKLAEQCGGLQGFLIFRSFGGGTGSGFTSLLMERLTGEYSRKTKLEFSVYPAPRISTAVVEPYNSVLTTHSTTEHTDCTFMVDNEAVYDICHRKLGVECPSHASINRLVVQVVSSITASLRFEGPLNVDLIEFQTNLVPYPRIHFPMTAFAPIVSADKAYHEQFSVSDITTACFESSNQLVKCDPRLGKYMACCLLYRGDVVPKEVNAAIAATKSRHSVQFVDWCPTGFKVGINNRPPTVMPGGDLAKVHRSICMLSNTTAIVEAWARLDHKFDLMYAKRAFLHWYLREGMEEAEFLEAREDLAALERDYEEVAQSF
Sequence of UniProt O95271 (O95271 whole entry, looked up): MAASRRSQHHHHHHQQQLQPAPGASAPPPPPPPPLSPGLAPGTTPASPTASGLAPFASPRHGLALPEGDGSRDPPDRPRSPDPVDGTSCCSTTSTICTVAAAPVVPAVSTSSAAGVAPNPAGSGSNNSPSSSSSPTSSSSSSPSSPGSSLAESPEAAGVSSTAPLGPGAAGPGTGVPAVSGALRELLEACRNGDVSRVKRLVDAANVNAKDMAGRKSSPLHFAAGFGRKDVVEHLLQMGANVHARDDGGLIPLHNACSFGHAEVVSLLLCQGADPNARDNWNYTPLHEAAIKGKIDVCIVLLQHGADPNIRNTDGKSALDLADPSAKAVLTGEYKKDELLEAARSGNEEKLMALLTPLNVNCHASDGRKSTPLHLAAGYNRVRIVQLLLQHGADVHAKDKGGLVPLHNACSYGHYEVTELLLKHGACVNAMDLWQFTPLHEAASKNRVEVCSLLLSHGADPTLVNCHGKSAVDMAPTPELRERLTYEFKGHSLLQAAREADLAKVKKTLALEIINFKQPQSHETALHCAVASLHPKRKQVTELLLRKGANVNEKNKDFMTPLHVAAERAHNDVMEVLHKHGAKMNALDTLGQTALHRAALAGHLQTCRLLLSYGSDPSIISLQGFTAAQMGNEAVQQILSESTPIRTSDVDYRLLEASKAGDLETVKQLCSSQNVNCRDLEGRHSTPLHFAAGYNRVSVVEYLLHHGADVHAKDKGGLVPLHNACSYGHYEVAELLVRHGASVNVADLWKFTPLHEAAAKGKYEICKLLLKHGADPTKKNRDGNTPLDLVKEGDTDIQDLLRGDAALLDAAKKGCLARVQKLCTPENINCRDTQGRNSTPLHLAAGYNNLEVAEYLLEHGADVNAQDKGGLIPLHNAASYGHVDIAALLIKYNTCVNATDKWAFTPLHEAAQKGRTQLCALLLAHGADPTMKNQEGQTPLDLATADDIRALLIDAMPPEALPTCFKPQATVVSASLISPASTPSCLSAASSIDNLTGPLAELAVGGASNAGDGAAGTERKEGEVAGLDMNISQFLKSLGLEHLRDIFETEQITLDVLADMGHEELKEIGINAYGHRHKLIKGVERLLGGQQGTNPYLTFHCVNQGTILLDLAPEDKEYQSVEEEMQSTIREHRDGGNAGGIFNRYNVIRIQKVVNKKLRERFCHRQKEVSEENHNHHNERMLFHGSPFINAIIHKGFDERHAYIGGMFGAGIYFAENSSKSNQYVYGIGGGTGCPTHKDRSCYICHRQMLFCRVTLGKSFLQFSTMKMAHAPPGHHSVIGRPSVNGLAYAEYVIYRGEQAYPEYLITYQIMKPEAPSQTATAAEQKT
Sequence of UniProt O43399 (O43399 whole entry, looked up): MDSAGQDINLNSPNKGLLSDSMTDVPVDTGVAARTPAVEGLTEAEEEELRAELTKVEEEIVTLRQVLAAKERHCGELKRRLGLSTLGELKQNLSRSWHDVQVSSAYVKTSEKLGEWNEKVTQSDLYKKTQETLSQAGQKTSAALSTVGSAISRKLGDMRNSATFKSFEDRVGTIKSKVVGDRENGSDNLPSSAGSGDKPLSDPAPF

Target	log2 fold change (nilotinib)	log2 fold change [1]	log2 fold change (dasatinib)	log2 fold change [2]	log2 fold change [3]	log2 fold change (quisinostat)	log2 fold change (tipifarnib)	log2 fold change [4]	log2 fold change [5]	log2 fold change [6]	log2 fold change [7]	log2 fold change (vorinostat)	log2 fold change (silmitasertib)	log2 fold change [8]	log2 fold change (entospletinib)
THEMIS2 (UniProt Q5TEJ8)	-0.096	0.06	-0.092	-0.144	0.059	0.03	-0.039	0.051	0.095	0.019	-0.029	-0.315 (active)	0.069	0.059	-0.007
TPM4 (UniProt P67936)	0.028	-0.068	0.058	-0.028	-0.01	0	-0.004	-0.054	0.007	-0.029	-0.001	0.166	-0.018	-0.023	0.048
UBE2D1 (UniProt P51668)	0.259 (active)	-0.093	-0.1	-0.064	0.033	0.108	-0.065	-0.06	-0.066	0.029	-0.01	0.088	-0.101	-0.001	0.056
TRIM33 (UniProt H0Y612)	-0.021	0.153	0.043	0.138	-0.033	-0.238	-0.052	0.069	-0.036	-0.106	-0.039	-0.335 (active)	0.061	0.03	0.084
TUBAL3 (UniProt A6NHL2)	0.068	-0.189	-0.074	0.103	0.082		0.141		-0.025	-0.142	0.083	-0.195	0.069		-0.026
UBL5 (UniProt Q9BZL1)	0.028	0.154	0.036	0.018	0.027	0.341 (active)	0.031	-0.149		-0.013	-0.027	-0.078	0.065	0.077	-0.049
TPD52L2 isoform 7 (UniProt O43399)	0.022	0.019	0.056	0.042	-0.009	0.038	-0.012	-0.022	-0.039	0.049	-0.043	0.148	-0.044	-0.027	-0.016
TSPAN3 (UniProt O60637)	0.004	-0.003	0.118	-0.199	0.033		-0.032		-0.098	0.015	-0.124	0.105	-0.056		-0.005
TLE3 isoform 5 (UniProt Q04726)	0.142	-0.174	-0.007	-0.06	0.028	-0.102	0.05	-0.009	0.024	0.058		0.144	0.019	-0.058	-0.002
UBE4A isoform 2 (UniProt Q14139)	0.023	-0.009	-0.075	-0.022	0.026	-0.018	-0.003	0.054	0.002	0.017	0.007	-0.257 (active)	0.019	0.029	0.026
TRAF7 (UniProt Q6Q0C0)	0.16	0.027	-0.005	0.154	0.163	-0.035	-0.1	-0.033			0.052			0.059	0.058
TUBB4B (UniProt P68371)	0.049	-0.05	-0.025	-0.034	-0.005	0.033	-0.001	0.006	-0.019	0.009	0.014	-0.712 (active)	0.024	-0.001	0.005
TNKS (UniProt O95271)	-0.053	-0.016	0.081	0.04	-0.051	-0.021	0.103	0.032	0.088	0.028	-0.009	-0.1	0.06	-0.001	-0.085
TK1 (UniProt K7ERV3)	-0.024	-0.134	-0.114	0.086	0.02	-0.059	0.059	0.122		-0.016	-0.018	0.086	0.01	-0.014	-0.013
TJP1 (UniProt G3V1L9)	0.093	0.051	0.083	0.11	-0.139	0.137	-0.078	0.022		-0.08	-0.044	-0.484 (active)	-0.061	0.127	
TPX2 (UniProt Q9ULW0)	-0.001	0.007	-0.002	0.002	0	-0.04	-0.007	-0.021	-0.02	-0.004	0.003	-0.498 (active)	-0.04	0.009	0.015
TXNIP (UniProt Q9H3M7)	0.091	0.038	-0.023	-0.026	0.012	-0.077	-0.022	0.029		0.005	-0.076	-0.399 (active)	0.04	-0.051	0.024
TLK1 isoform 2 (UniProt Q9UKI8)	-0.044	0.414 (active)	-0.005	0.188	-0.036	-0.23	0.023	0.133	0.035	-0.021	0.001	-0.369 (active)	0.117	0.156	0.04
UBXN2B (UniProt Q14CS0)	-0.04	-0.068	0.08	-0.208	-0.099		0.021		-0.024	-0.06	0.095	0.085	0.053		-0.032
TFPI (UniProt P10646)	-0.076	0.04		-0.035		-0.088	-0.025	-0.067	0.035	0.02	0.067	0.106	0.01	-0.063	-0.057
TTC5 (UniProt Q8N0Z6)	0.012	-0.064	0	-0.016	0.047	-0.084	0.01	0	-0.007	0.001	-0.003	-0.257 (active)	-0.029	-0.018	0.051
TFIP11 (UniProt Q9UBB9)	0.004	0.003	-0.059	0.035	0.01	-0.067	-0.005	0.048	0	-0.004	-0.001	-0.06	0.013	0.001	0.067
